Reference: PubChem BioAssay AID504334 (NMMLSC, 2011)

Experiment: AGP1-GFP expression modulators, hit retest, confirmation, cell-based, flow cytometry, S. cerevisiae, cherry pick set 3 (AID 504334);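 also: median GFP fluorescence per well by flow cytometry over the all cells gate; ratio of sample to mean DMSO control signal so DMSO = 100% not 0%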
Conditions: S. cerevisiae AGP1-GFP strain, 3 h, at 10 µM, active compounds read high;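 active = response relative to DMSO over 150%; inconclusive = yeast strain with under 70 recorded events; inactive = the rest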

Percent response vs DMSO, inactive:
COc1cccc(NC(=O)CC(C)=O)c1 98.8%
Cc1ccc2c(C)ccc(O)c2n1 102%
Cc1cccc(C)c1Nc1ncnc(N)c1[N+](=O)[O-] 102%
C=CCNc1nc(N)c([N+](=O)[O-])c(Nc2ccccc2OC)n1 95.4%
CN1CCN(C(=O)c2cc(COc3ccc(F)cc3Cl)on2)CC1c1ccccc1 (stereo unspecified) 101%
COCCCNc1nc(N)c([N+](=O)[O-])c(Nc2cc(OC)ccc2OC)n1 100%
O=C(Nc1cccc(Cl)c1)ON=C1c2ccccc2-c2ccccc21 99.1%
Cc1cc(C)c2ccc(N)nc2c1O 101%
O=C1c2ccccc2C(=O)c2c1cccc2N(CCO)CCO 98.8%
COc1cc(OC)cc(C(=O)Nc2ccc(-c3nc4ccccc4o3)cc2)c1 99.1%
O=C(Nc1ccccc1)ON=C1c2ccccc2-c2ccccc21 97.8%
OCCN1CCN(c2ncnc3ccc(Br)cc23)CC1 99.8%
Nc1[nH]c(=O)nc(Nc2ccccc2)c1N=O 101%
CC1=CN2C(=N)/C(=C/c3ccc(C)o3)C(=O)N=C2S1 98.1%
CNc1nc(C)c([N+](=O)[O-])c(Nc2ccc(OC)cc2)n1 99.4%
Cc1ccc(Nc2cc(=O)[nH]c(=O)[nH]2)cc1C 95.8%
Brc1ccc2ncnc(NCc3ccccc3)c2c1 94.8%
Cc1ccc2c(Cl)cc(Cl)c(O)c2n1 109%
CCCCC(=O)NCCc1cc2c(OC)ccc(OC)c2[nH]c1=O 98.8%
COc1ccccc1Nc1nc(NCC(C)C)nc(N)c1[N+](=O)[O-] 101%
Nc1c(C(=O)O)ccc2c1C(=O)c1ccccc1C2=O 114%
